These compounds were tested against T1, Aspartate--tRNA(Asp/Asn) ligase (Mycobacterium tuberculosis (strain ATCC 25618 / H37Rv)) (UniProt P9WFW3) (assay: Assay for Asp RNA synthetase-1 from Mycobacterium tuberculosis). Details: 30 µM.
T1 sequence (whole entry): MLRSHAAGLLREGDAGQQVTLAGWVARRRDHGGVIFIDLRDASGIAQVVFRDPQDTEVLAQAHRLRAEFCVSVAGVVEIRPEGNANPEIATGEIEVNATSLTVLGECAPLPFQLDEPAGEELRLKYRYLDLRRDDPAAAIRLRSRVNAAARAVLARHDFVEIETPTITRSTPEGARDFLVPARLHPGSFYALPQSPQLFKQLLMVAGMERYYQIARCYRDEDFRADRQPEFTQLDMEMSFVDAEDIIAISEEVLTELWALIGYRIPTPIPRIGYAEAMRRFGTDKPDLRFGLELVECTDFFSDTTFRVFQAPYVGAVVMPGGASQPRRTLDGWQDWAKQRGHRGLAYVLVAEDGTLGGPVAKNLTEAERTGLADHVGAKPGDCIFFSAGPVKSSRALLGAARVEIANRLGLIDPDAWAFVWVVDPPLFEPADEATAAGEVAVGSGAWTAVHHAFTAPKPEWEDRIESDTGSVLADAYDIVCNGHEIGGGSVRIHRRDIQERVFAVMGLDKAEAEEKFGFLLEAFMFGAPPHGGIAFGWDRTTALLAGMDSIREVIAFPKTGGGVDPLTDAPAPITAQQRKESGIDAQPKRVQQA
Type: functional
Set-up: scale not given: in the data most compounds retested in dose-response had high values

Compound | Percent Effect [%]
COc1ccc(-n2cnnc2SCC(C)(C)O)cn1 | -0.425
Cc1cc(NC(=O)Cn2cc(C#N)c(=O)c3cc(Br)ccc32)no1 | -2.42
CCc1nc(CCNC(=O)Nc2cc(C(N)=O)sc2C)cs1 | -1.32
CCCC(NC(=O)c1ccc(OC)cc1F)c1nnn[nH]1 (stereo not given) | -1.41
CC(=O)Nc1cc(C(=O)N2CCOCC2c2ccc(C)o2)ccc1F (stereo not given) | -5.67
Cc1cc(C(=O)NC2CCCN(c3ccccc3)C2=O)on1 (stereo not given) | 0.287
CCn1cc(NC(=O)NC2CCCc3c2cnn3CCO)cn1 (stereo not given) | -3.64
Cc1nn(CCO)c(C)c1CNC1CCc2c(Cl)cccc21 (stereo not given) | 0.54
Cc1noc(C)c1C(=O)N(C)Cc1nc(-c2ccccn2)no1 | -3.85
CN(C)C(=O)CN(C)C(=O)c1cnc(Cc2ccc(F)cc2)s1 | -1.57
COc1ccc([C@@H]2CN(C(=O)CCC(F)(F)F)C[C@H]2NC(C)=O)cc1 | -2.84
O=C1O[C@@H]2CN(Cc3cccc(F)c3)C[C@@H]2N1CCCN1CCOCC1 | 0.287
O=S(=O)(Cc1ccccc1F)NCCCN1CCCCC1 | 0.172
O=C(NC1(c2nnn(Cc3ccncc3)n2)CCCC1)c1ccccc1 | -0.678
CCC(=O)NCc1cc(Br)c(OC)c(OC)c1 | -1.55
Cc1cc(S(=O)(=O)N2CCCc3ccc(F)cc32)sc1C(=O)O | 1.87
CCS(=O)(=O)c1ccc(N2CCC(NC(=O)c3cnn(C)c3)CC2)cc1 | -0.471
CCS(=O)(=O)c1ccc(N2CCC(NC(=O)CCC(C)C)CC2)cc1 | -2.31
Cc1nc(C)n(CC2CCCCN2CC(=O)Nc2nncs2)n1 (stereo not given) | -3.83
CN1CCN(C(CNC(=O)CCn2cccn2)c2cccs2)CC1 (stereo not given) | -1.05

Compound | Percent Effect [%]
COc1ncccc1NC(=O)N1CCC(CNC(C)=O)CC1 | -1.39
O=C(NC1(c2nnn(CCO)n2)CCCC1)c1ccccc1 | -6.13
CCc1nc(C)c(C(=O)N2C[C@H]3CC[C@@H]2CN(S(=O)(=O)N(C)C)C3)s1 | -1.85
CN1C(=O)CC(C(=O)O)C12CCN(Cc1ccc(Cl)cc1F)CC2 (stereo not given) | -1.62
Cc1cnn(C2CN(CC(O)c3ccc4c(c3)OCCO4)C2)c1 (stereo not given) | -4.61
O=C(O)c1ccc(F)c(S(=O)(=O)Nc2c(F)cccc2-n2cccn2)c1 | -1.78
CN(C)CCn1c(=O)oc2ccc(NC(=O)CC(C)(C)C)cc21 | 0.793
CCCOCCN1CCC2(CC1)CC(c1ccccc1)C(=O)N2C (stereo not given) | -5.14
Cc1ccc(C2COCCN2C(=O)c2ccc(N(C)C)cc2)o1 (stereo not given) | -0.816
COc1cccc(-c2noc(-c3ccc(NCC4CC4)nc3)n2)c1OC | -3.57
CC(C)c1cccc(CSc2nnc(CN3CCCC3=O)o2)n1 | 1.44
CC(O)CN1CCN(C(=O)c2cnn(-c3ccccc3F)c2)CC1 (stereo not given) | -2.52
Cc1cc(F)ccc1CN1CCC(O)(CN2CCCCC2)C1 (stereo not given) | -0.747
CCNC(=O)NC(=O)CSC(C)c1c(F)cccc1F (stereo not given) | -1.51
Cc1cc(F)ccc1OC1(C(=O)O)CCN(Cc2ccncc2)CC1 | -3.25
COC(=O)CCN1CCCC1c1ccccc1Cl (stereo not given) | 2.1
Cc1nn(CCn2ccnc2-c2cc3n(n2)CCCNC3)c(C)c1Cl | -0.0115
COc1ccc(-c2nc(CN3CCOCS3(=O)=O)c(C)o2)cc1 | -1.67
O=C1N(Cc2cccc(F)c2F)CCCC1(O)CNC1CCCC1 (stereo not given) | -0.655
CC(C)CN1CCCn2nc(CNC(=O)CCCc3cn[nH]c3)cc2C1 | -0.885

Source: ChEMBL document CHEMBL3988442, “University of Dundee, Small-Polar-MMV Screening Library” (2021)
